# Results reported in publication PMC10812921, “Transcriptional Coactivator BOB1 (OBF1, OCA-B) Modulates the Specificity of DNA Recognition by the POU-Domain Factors OCT1 and OCT2 in a Monomeric Configuration”.
# Biological target: POU1 (OCT1 POU domain);BOB1 (OBF1, OCA-B) (human;human, UniProt P14859;Q16633 260-458;1-256, |)
# Test: EMSA-SELEX-seq; with BOB1 (ternary complex band); 20 mM Tris-HCl pH 7.6, 140 mM NaCl, 10% glycerol, 0.5 mM EDTA, 0.05% Triton X-100, 0.1 mg/mL BSA, 0.1 mg/mL poly(dI-dC), 5 mM DTT, room temperature, 20 min; high values mean tight binding
# Conditions: protein: recombinant;recombinant; copies: 1;1; dsDNA, one strand shown
# Summary of the method: (§1)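 Binding preference is the percentage of sequenced 8-mers matching a motif pattern. Tagged POU-domain proteins expressed in E. coli BL21 were purified under denaturing conditions and renatured. For binding, 30 ng protein met 300 ng of a PCR-amplified double-stranded random 35-nt library, with or without 28 ng coactivator protein, in 20 μL Tris–HCl pH 7.6 binding buffer for 20 min at RT. Complex bands were cut from native 6% PAGE, eluted and PCR-amplified over four rounds, then Illumina-sequenced.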
row,Sequence,binding signal
1,AACTTAAG,0.0363 % of ANNNNAAN 8-mers
2,AGTGGAAT,0.0847 % of ANNNNAAN 8-mers
3,ATGCAAAA,3.15 % of ANNNNAAN 8-mers
4,ACATCAAT,0.0367 % of ANNNNAAN 8-mers
5,AAGTAAAC,0.0535 % of ANNNNAAN 8-mers
6,ACATAAAC,0.0652 % of ANNNNAAN 8-mers
7,ACAATAAG,0.0375 % of ANNNNAAN 8-mers
8,ATTATAAT,0.163 % of ANNNNAAN 8-mers
9,ATCGTAAA,0.0531 % of ANNNNAAN 8-mers
10,ATTGCAAG,0.0336 % of ANNNNAAN 8-mers
11,AGCTCAAT,0.0261 % of ANNNNAAN 8-mers
12,ACAAGAAC,0.0144 % of ANNNNAAN 8-mers
13,ATTTCAAA,0.103 % of ANNNNAAN 8-mers
14,ACGGCAAG,0.0211 % of ANNNNAAN 8-mers
15,ACTTAAAT,0.0714 % of ANNNNAAN 8-mers
16,AACCAAAA,0.0753 % of ANNNNAAN 8-mers
17,ATGGGAAG,0.0683 % of ANNNNAAN 8-mers
18,AATGGAAA,0.268 % of ANNNNAAN 8-mers
19,AATGCAAT,0.089 % of ANNNNAAN 8-mers
20,ACTCCAAG,0.0195 % of ANNNNAAN 8-mers

row,Sequence,binding signal
1,ACCAGAAC,0.0129 % of ANNNNAAN 8-mers
2,AAGCAAAT,0.906 % of ANNNNAAN 8-mers
3,AACTCAAA,0.0445 % of ANNNNAAN 8-mers
4,ATAGGAAC,0.0375 % of ANNNNAAN 8-mers
5,ACCGCAAT,0.0199 % of ANNNNAAN 8-mers
6,AGAAGAAG,0.0379 % of ANNNNAAN 8-mers
7,ATGGAAAG,0.199 % of ANNNNAAN 8-mers
8,AAAACAAC,0.0609 % of ANNNNAAN 8-mers
9,AGACGAAT,0.0418 % of ANNNNAAN 8-mers
10,AAACCAAA,0.0761 % of ANNNNAAN 8-mers
11,AAGTGAAC,0.0254 % of ANNNNAAN 8-mers
12,ACTGTAAG,0.0265 % of ANNNNAAN 8-mers
13,AGCTTAAC,0.0195 % of ANNNNAAN 8-mers
14,AACTTAAA,0.046 % of ANNNNAAN 8-mers
15,ACAGAAAA,0.0472 % of ANNNNAAN 8-mers
16,AGGAAAAG,0.133 % of ANNNNAAN 8-mers
17,AACCTAAG,0.018 % of ANNNNAAN 8-mers
18,ACGACAAG,0.0215 % of ANNNNAAN 8-mers
19,AGTGCAAT,0.0367 % of ANNNNAAN 8-mers

# Biological target: T1, POU2 (OCT2 POU domain);BOB1 (OBF1, OCA-B) (human;human, UniProt P09086;Q16633 175-386;1-256, |)
# T1 sequence 1: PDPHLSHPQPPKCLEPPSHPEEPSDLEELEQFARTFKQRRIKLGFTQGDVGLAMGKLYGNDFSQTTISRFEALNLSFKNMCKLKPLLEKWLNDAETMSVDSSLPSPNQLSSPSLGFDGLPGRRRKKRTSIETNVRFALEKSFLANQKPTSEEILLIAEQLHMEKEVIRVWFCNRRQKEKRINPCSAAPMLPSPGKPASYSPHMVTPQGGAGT
# T1 sequence 2: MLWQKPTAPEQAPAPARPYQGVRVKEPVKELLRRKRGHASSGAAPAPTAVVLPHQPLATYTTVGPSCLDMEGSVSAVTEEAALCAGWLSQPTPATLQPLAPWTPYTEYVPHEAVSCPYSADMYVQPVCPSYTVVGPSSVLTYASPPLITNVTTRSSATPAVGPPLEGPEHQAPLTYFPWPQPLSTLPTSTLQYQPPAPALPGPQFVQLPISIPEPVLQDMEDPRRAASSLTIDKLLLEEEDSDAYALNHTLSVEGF
# Test: as above
# Conditions: protein: recombinant;recombinant; copies: 1;1; dsDNA, one strand shown
# Summary of the method: as §1
row,Sequence,binding signal
1,AACTTAAG,0.0363 % of ANNNNAAN 8-mers
2,AGTGGAAT,0.104 % of ANNNNAAN 8-mers
3,ATGCAAAA,3.29 % of ANNNNAAN 8-mers
4,ACATCAAT,0.0338 % of ANNNNAAN 8-mers
5,AAGTAAAC,0.0487 % of ANNNNAAN 8-mers
6,ACATAAAC,0.0751 % of ANNNNAAN 8-mers
7,ACAATAAG,0.0396 % of ANNNNAAN 8-mers
8,ATTATAAT,0.207 % of ANNNNAAN 8-mers
9,ATCGTAAA,0.0471 % of ANNNNAAN 8-mers
10,ATTGCAAG,0.0363 % of ANNNNAAN 8-mers
11,AGCTCAAT,0.0223 % of ANNNNAAN 8-mers
12,ACAAGAAC,0.0297 % of ANNNNAAN 8-mers
13,ATTTCAAA,0.0751 % of ANNNNAAN 8-mers
14,ACGGCAAG,0.0239 % of ANNNNAAN 8-mers
15,ACTTAAAT,0.057 % of ANNNNAAN 8-mers
16,AACCAAAA,0.0388 % of ANNNNAAN 8-mers
17,ATGGGAAG,0.0735 % of ANNNNAAN 8-mers
18,AATGGAAA,0.164 % of ANNNNAAN 8-mers
19,AATGCAAT,0.0916 % of ANNNNAAN 8-mers
20,ACTCCAAG,0.0124 % of ANNNNAAN 8-mers

row,Sequence,binding signal
1,ACCAGAAC,0.0223 % of ANNNNAAN 8-mers
2,AAGCAAAT,0.826 % of ANNNNAAN 8-mers
3,AACTCAAA,0.0231 % of ANNNNAAN 8-mers
4,ATAGGAAC,0.0545 % of ANNNNAAN 8-mers
5,ACCGCAAT,0.0264 % of ANNNNAAN 8-mers
6,AGAAGAAG,0.0454 % of ANNNNAAN 8-mers
7,ATGGAAAG,0.129 % of ANNNNAAN 8-mers
8,AAAACAAC,0.0462 % of ANNNNAAN 8-mers
9,AGACGAAT,0.0479 % of ANNNNAAN 8-mers
10,AAACCAAA,0.0446 % of ANNNNAAN 8-mers
11,AAGTGAAC,0.0388 % of ANNNNAAN 8-mers
12,ACTGTAAG,0.0264 % of ANNNNAAN 8-mers
13,AGCTTAAC,0.0165 % of ANNNNAAN 8-mers
14,AACTTAAA,0.038 % of ANNNNAAN 8-mers
15,ACAGAAAA,0.0322 % of ANNNNAAN 8-mers
16,AGGAAAAG,0.0702 % of ANNNNAAN 8-mers
17,AACCTAAG,0.0173 % of ANNNNAAN 8-mers
18,ACGACAAG,0.0231 % of ANNNNAAN 8-mers
19,AGTGCAAT,0.0396 % of ANNNNAAN 8-mers
